Assay results from PubChem BioAssay (NCATS).
Inconclusive results are not listed. Calls of active or inactive are those of the source. Calls come from the whole dose curve; as a rule, active = well fitted curve in the direction sought with a large enough effect; inconclusive = small, poorly fitted or top-dose-only effect, or another doubt; inactive = no such curve, though single readings can be large; an effect the other way counts as inactive or inconclusive.

Columns and labels:
[1] = Quantitative High-Throughput drug screen in 47 multiple myeloma cell lines against the NCATS MIPE library collection: Karpas620_DSMZ cell viability assay (AID 1918959); note: nearly all actives have a fitted effect of over 30% in size
How it was run: (§1)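 Myeloma cells (500 per well) were exposed to MIPE 4.0 compounds by pin transfer and incubated 48 hours at 37C, 5% CO2. Viability was read as ATP by CellTiter-Glo luminescence, normalised to DMSO (100%) and media-only (0%) wells.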

[2] = Quantitative High-Throughput drug screen in 47 multiple myeloma cell lines against the NCATS MIPE library collection: KMM1_JCRB cell viability assay (AID 1918960); note: nearly all actives have a fitted effect of over 30% in size
How it was run: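 Each line was plated at 500 cells/well and treated 48 h with library drugs. Viability came from CellTiter-Glo luminescence relative to DMSO and cell-free medium controls.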

[3] = Quantitative High-Throughput drug screen in 47 multiple myeloma cell lines against the NCATS MIPE library collection: KHM11_PLB cell viability assay (AID 1918962); note: nearly all actives have a fitted effect of over 35% in size
How it was run: as §1

[4] = Quantitative High-Throughput drug screen in 47 multiple myeloma cell lines against the NCATS MIPE library collection: JIM3_ECACC cell viability assay (AID 1918963; note: nearly all actives have a fitted effect of over 35% in size)
How it was run: as §1

[5] = Quantitative High-Throughput drug screen in 47 multiple myeloma cell lines against the NCATS MIPE library collection: ARD_JJKsccE7 cell viability assay (AID 1918929)
How it was run: (§2)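 Myeloma cell lines, 500 cells per well, exposed to MIPE 4.0 library compounds for 48 h at 37C, 5% CO2. Viability from ATP by CellTiter-Glo luminescence; normalised to DMSO (100%) and media-only (0%) wells.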

[6] = Quantitative High-Throughput drug screen in 47 multiple myeloma cell lines against the NCATS MIPE library collection: H1112_PLB cell viability assay (AID 1918967; note: nearly all actives have a fitted effect of over 30% in size)
How it was run: as §2

[7] = Quantitative High-Throughput drug screen in 47 multiple myeloma cell lines against the NCATS MIPE library collection: JIM1_ECACC cell viability assay (AID 1918964)
How it was run: as §2

[8] = Quantitative High-Throughput drug screen in 47 multiple myeloma cell lines against the NCATS MIPE library collection: INA6_PLB cell viability assay (AID 1918965; note: nearly all actives have a fitted effect of over 55% in size)
How it was run: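 CellTiter-Glo ATP luminescence gave viability after 48 h compound treatment at 37C of 500 multiple myeloma cells per well. Normalisation used DMSO-only wells as 100% and media-only wells as 0% viability; primary qHTS of approved and investigational drugs.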

[9] = Quantitative High-Throughput drug screen in 47 multiple myeloma cell lines against the NCATS MIPE library collection: JJN3_DSMZ cell viability assay (AID 1918966; note: nearly all actives have a fitted effect of over 50% in size)
How it was run: as §2

Measured: Potency
Potency is the fitted concentration of half-maximal effect.

Nc1nc2c(ncn2COCCO)c(=O)[nH]1
inactive: [1] | [2] | [3] | [4]

NC(=O)c1ccc(I)c([N+](=O)[O-])c1
inactive: [5] | [2] | [6]
active: [4] 18.7 µM

COc1ccc(-c2oc3cc(OC)ccc3c2C(=O)c2ccc(C#N)cc2)cc1
active: [5] 10.5 µM | [1] 1.66 µM | [7] 6.62 µM
inactive: [4] | [8] | [9]

COc1c(Cl)cc2c([nH]c3cnccc32)c1NC(=O)c1cccnc1C
active: [5] 3.32 µM | [1] 18.7 µM | [3] 2.96 µM | [8] 2.96 µM | [9] 18.7 µM
inactive: [4]

CN1CCN(CCCN2c3ccccc3Sc3ccc(C(F)(F)F)cc32)CC1
inactive: [5] | [2] | [7]
active: [3] 10.5 µM | [8] 9.35 µM | [6] 7.43 µM

CCn1c(-c2nonc2N)nc2cnc(Oc3cccc(NC(=O)c4ccc(OCCN5CCOCC5)cc4)c3)cc21
active: [5] 5.9 µM | [2] 7.43 µM | [4] 20.9 µM | [7] 5.9 µM | [8] 2.64 µM

C[C@]1(c2nc3c(C(N)=O)cccc3[nH]2)CCCN1
inactive: [1] | [2]
active: [3] 18.7 µM

Oc1ccc(C2CNCCc3c2cc(O)c(O)c3Cl)cc1 (stereo unspecified)
inactive: [5] | [1] | [2] | [7] | [6]

CCCn1c(=O)c2[nH]c(C34CC5CC3C[C@@H](C5)C4)nc2n(CCC)c1=O
inactive: [5] | [1] | [8] | [6]

CC(C)C[C@H](NC(=O)[C@@H](O)[C@H](N)Cc1ccccc1)C(=O)O
active: [3] 20.9 µM | [4] 18.7 µM | [8] 20.9 µM | [6] 20.9 µM
inactive: [1] | [2] | [7]

CO[C@@H]1[C@H](N(C)C(=O)c2ccccc2)C[C@H]2O[C@]1(C)n1c3ccccc3c3c4c(c5c6ccccc6n2c5c31)C(=O)NC4
active: [5] 1.05 µM | [1] 1.66 µM | [2] 2.35 µM | [8] 0.132 µM

CCC(=O)N[C@H]1CC[C@H](C(=O)N(C)c2ccc(-c3nc4ccccc4o3)cc2)C1
active: [5] 11.8 µM | [4] 8.33 µM | [8] 14.8 µM | [6] 11.8 µM

CCc1ccc(CCOc2ccc(CC3SC(=O)NC3=O)cc2)nc1 (stereo unspecified)
not listed: [1] | [9]
inactive: all other assays above

Cc1cc(-c2ccc(CC(=O)Nc3ccc(-c4cccnc4)cc3)cc2)ccn1
active: [5] 16.6 µM | [2] 14.8 µM | [4] 18.7 µM | [7] 20.9 µM | [8] 13.2 µM | [6] 18.7 µM

CC(c1cc2ccccc2s1)N(O)C(N)=O (stereo unspecified)
not listed: [1] | [3] | [9]
inactive: all other assays above

O=C(NOC[C@H](O)CO)c1ccc(F)c(F)c1Nc1ccc(I)cc1F
active: [1] 0.0469 µM | [2] 0.0187 µM | [3] 0.0132 µM | [4] 0.166 µM | [7] 1.66 µM | [8] 0.0332 µM | [6] 0.0148 µM

CNC[C@H](O)c1cccc(O)c1
active: [2] 5.26 µM
inactive: [5] | [4] | [8] | [6]

O=NN(CCCl)C(=O)NCCCl
not listed: [5] | [9]
inactive: all other assays above

N=c1nc(N2CCCCC2)cc(N)n1O
inactive: [1] | [2] | [4] | [7] | [6]
active: [8] 23.5 µM

CC(C)(Sc1ccc(CCN(CCCCC2CCCCC2)C(=O)NC2CCCCC2)cc1)C(=O)O
inactive: [1] | [2] | [4] | [6]
active: [9] 18.7 µM

NC[C@H](O)c1ccc(O)c(O)c1
not listed: [5] | [8] | [9]
inactive: all other assays above

Cc1ccnc(NS(=O)(=O)c2ccc(NC(=O)Nc3ccc(S(=O)(=O)Nc4nccc(C)n4)cc3)cc2)n1
inactive: [6]
active: [1] 16.6 µM | [2] 14.8 µM | [7] 16.6 µM

CCCS(=O)(=O)Nc1ccc(F)c(C(=O)c2c[nH]c3ncc(-c4ccc(Cl)cc4)cc23)c1F
active: [3] 23.5 µM | [4] 18.7 µM | [8] 8.33 µM | [6] 9.35 µM
inactive: [1] | [2]

Cc1cnc(NC(=O)C2=C(O)c3ccccc3S(=O)(=O)N2C)s1
not listed: [3] | [5] | [8]
inactive: all other assays above

Clc1ccc(Nc2nnc(Cc3ccncc3)c3ccccc23)cc1
inactive: [2] | [7]
active: [1] 1.66 µM | [8] 16.6 µM

O=C1CCc2cc(OCCCCc3nnnn3C3CCCCC3)ccc2N1
inactive: [1] | [2] | [4] | [7]

COc1ccc(C2=N[C@H](c3ccc(Cl)cc3)[C@H](c3ccc(Cl)cc3)N2C(=O)N2CCNC(=O)C2)c(OC(C)C)c1
inactive: [1] | [2]
active: [4] 18.7 µM | [6] 18.7 µM

CC[C@H](Nc1ncnc2nc[nH]c12)c1nc2cccc(F)c2c(=O)n1-c1ccccc1
active: [3] 4.69 µM | [8] 13.2 µM | [6] 2.64 µM
inactive: [1] | [2]

OC(CCN1CCCCC1)(c1ccccc1)C1CC2C=CC1C2 (stereo unspecified)
inactive: [1] | [2] | [7] | [6]

Cc1cc2c(C(C)C)c(O)c(O)c(C=O)c2c(O)c1-c1c(C)cc2c(C(C)C)c(O)c(O)c(C=O)c2c1O
inactive: [2]
active: [1] 8.33 µM | [3] 10.5 µM | [4] 8.33 µM | [8] 9.35 µM | [9] 18.7 µM | [6] 18.7 µM

Clc1cccc(Cl)c1NC1=NCCN1
inactive: [1] | [2] | [3] | [4] | [6]

CCOC(=O)C1=C[C@]2(CC)CCCN3CCc4c(n1c1ccccc41)[C@@H]32
active: [1] 23.5 µM | [2] 20.9 µM | [3] 9.35 µM | [7] 11.8 µM | [8] 8.33 µM | [6] 11.8 µM

Cc1ccccc1C(OCCN(C)C)c1ccccc1 (stereo unspecified)
inactive: [1] | [2] | [3] | [4] | [6]

c1ccc([C@H]2CN3CCSC3=N2)cc1
inactive: [1] | [2] | [4]

Cn1cnc2c(F)c(Nc3ccc(Br)cc3Cl)c(C(=O)NOCCO)cc21
active: [1] 0.235 µM | [2] 5.26 µM | [3] 0.0469 µM | [4] 1.66 µM | [8] 0.526 µM | [6] 0.662 µM

COc1cc2nccc(Oc3ccc(NC(=O)NC4CC4)c(Cl)c3)c2cc1C(N)=O
inactive: [1]
active: [2] 3.72 µM | [4] 13.2 µM | [8] 16.6 µM | [9] 1.48 µM | [6] 2.96 µM

CC(C)(C)NCC(O)c1ccc(O)c(CO)c1 (stereo unspecified)
active: [2] 0.059 µM
inactive: [1] | [3] | [8] | [6]

CCCS(=O)(=O)Nc1ccc(F)c(C(=O)c2c[nH]c3ncc(Cl)cc23)c1F
active: [1] 20.9 µM | [2] 16.6 µM | [4] 16.6 µM | [8] 2.96 µM | [6] 20.9 µM

COc1ccc(-c2ccc3c(N4CCOCC4)nc(N4C[C@@H](C)O[C@@H](C)C4)nc3n2)cc1CO
active: [1] 1.05 µM | [2] 0.209 µM | [3] 0.0935 µM | [7] 0.0332 µM | [8] 5.9 µM

CC(=O)NC(C)c1ccc(Oc2ccc(OC(C)C)cc2)cc1 (stereo unspecified)
active: [1] 0.296 µM | [2] 2.64 µM | [4] 3.32 µM | [9] 16.6 µM | [6] 2.96 µM
inactive: [7]

Oc1cccc(-c2nc(N3CCOCC3)c3oc4ncccc4c3n2)c1
active: [1] 0.0959 µM | [2] 0.0136 µM | [4] 0.0762 µM | [7] 0.0121 µM | [8] 0.215 µM | [6] 9.59 µM

CCc1cncnc1N1CCN(Cc2nc3ccc(C(F)(F)F)cc3[nH]2)CC1
active: [1] 7.43 µM | [2] 2.64 µM | [8] 10.5 µM
inactive: [7]

Cn1c(=O)c(F)c(Nc2ccc(I)cc2F)c2c(=O)n(C[C@@H](O)CO)cnc21
active: [1] 0.0118 µM | [2] 16.6 µM | [4] 3.32 µM

Cc1ccccc1C(C(=O)NC1CCCC1)N(C(=O)Cn1cnc2ccccc21)c1cccc(F)c1 (stereo unspecified)
active: [8] 20.9 µM
inactive: [1] | [2]

Cc1cc(SCc2sc(-c3ccc(C(F)(F)F)cc3)nc2C)ccc1OCC(=O)O
active: [4] 18.7 µM | [8] 18.7 µM
inactive: [1] | [2] | [6]

CCCC(CCC)C(=O)O
inactive: [1] | [2] | [3] | [7] | [8]

CC(C)NCC(O)COc1ccc(COCCOC(C)C)cc1 (stereo unspecified)
inactive: [1] | [2] | [3] | [4] | [6]

Cc1cccc(-c2nn(C(=S)Nc3ccccc3)cc2-c2ccnc3ccccc23)n1
inactive: [1] | [2]
active: [4] 13.2 µM | [6] 16.6 µM

Nc1cccc(S(=O)(=O)N2CCCN(S(=O)(=O)c3ccc4c(c3)OCCO4)CC2)c1
inactive: [1] | [2] | [8]

C[C@H](NC(=O)Cc1cc(F)cc(F)c1)C(=O)N[C@@H]1C(=O)N(C)c2ccccc2-c2ccccc21
active: [4] 18.7 µM | [6] 5.9 µM
inactive: [1] | [2]

Nc1ccc(S(=O)(=O)Nc2ccnn2-c2ccccc2)cc1
inactive: [1] | [2] | [3] | [9] | [6]

Cc1cccc(-c2[nH]c(C(C)(C)C)nc2-c2ccc3nccnc3c2)n1
active: [1] 6.62 µM | [2] 4.69 µM | [4] 2.64 µM | [7] 6.62 µM | [8] 7.43 µM | [6] 5.26 µM

Cc1[nH]c(=O)c(C#N)cc1-c1ccncc1
inactive: [1] | [3]
active: [4] 18.7 µM | [8] 14.8 µM
